Inconclusive results are not listed. Where a call stands in place of a potency, no number is given. A number with no mark means an inactive call. Calls of active or inactive are those of the source. Unless noted, the call rests on the fitted dose curve; in most records, active means well fitted curve in the direction sought with a large enough effect; inconclusive means small, poorly fitted or top-dose-only effect, or another doubt; inactive means no such curve, though single readings can be large; an effect the other way counts as inactive or inconclusive.
Columns and labels:
[1] = system: Zika virus NS2B-NS3 protease (unlinked complex); test: Primary screen GU Rhodamine qHTS for Zika virus inhibitors: Unlinked NS2B-NS3 protease assay (AID 1347159); further: nearly all actives have a fitted effect of over 60% in size
Procedure, shortened: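 Noncovalent NS2B hydrophilic domain/NS3 protease complex (25 nM final) in 10 mM Tris-HCl pH 8.0, 0.01% Tween 20, preincubated 15 min with compounds (up to 114 microM), then 1.5 microM Rhodamine110 substrate. Fluorescence change over 15 min fitted to 4-parameter Hill.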

[2] = target: Cytochrome P450 2D6 (Homo sapiens) (UniProt P10635); test: Cytochrome P450 family 2 subfamily D member 6 (CYP2D6) small molecule antagonists: luciferase biochemical (cell-free) qHTS assay (AID 1645840; active means well fitted curve in the direction sought with a large enough effect in the repeat runs; an effect the other way counts as inactive or inconclusive; further: nearly all actives have a fitted effect of over 55% in size; further: potency means the concentration at half of the fitted maximal effect)
Procedure, shortened: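 P450-Glo luminescent screen: recombinant CYP2D6 enzyme–proluciferin substrate mix preincubated with compound 10 min at room temperature, then NADPH regeneration added for 1 h at room temperature. Detection reagent added for 20 min; luciferin light read as relative luminescence units.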

[3] = Primary fluorescence-based thiol-reactive (MSTI) qHTS assay for identification of artifact compounds. (AID 1845221);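 further: thiol-reactive compounds lower the probe fluorescence signal; nearly all actives have a fitted effect of over 65% in size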
Procedure, shortened: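 First, 4 uM MSTI in 2% DMSO/PBS pH 7.4 was dispensed; next, compounds were added; then plates sat 1 h at room temperature without light. Finally, emission at 598 nm was recorded.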

[4] = Primary redox qHTS assay for identification of artifact compounds. (AID 1845223)
Procedure, shortened: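 Amplex Red (25 uM) and HRP (250 mU/mL) in HBSS, with compounds for 15 min, then 250 uM DTT for 30 min, room temperature, dark. Fluorescence 525/598 nm read; normalized to DMSO and 10 uM DA3003; Hill fit.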

HaCat [5] = test: Cytotoxic Profiling of Annotated Libraries Using Quantitative High-Throughput Screening (AID 1296008); conditions: Five cell lines viability, CellTiter-Glo ATP luminescence, 48-72 h; max response: hits give low values; further: nearly all actives have a fitted effect of over 60% in size; further: potency means the concentration at half of the fitted maximal effect
Procedure, shortened: (§1)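 Compounds were pin-transferred onto cells and incubated 48 or 72 hr at 37 degree Celsius, 95% humidity. CellTiter-Glo was added, plates sat 10 min at room temperature, then ATP-coupled luminescence was imaged as the viability read-out.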

KB-3-1 = test: as above; conditions: Five cell lines viability, CellTiter-Glo ATP luminescence, 48-72 h; max response: hits give low values
Procedure, shortened: as §1

SKOV3 = test: Primary qHTS to identify gynecologic anti-cancer compounds using libraries of approved drugs and bioactive compounds (AID 1345084); conditions: Gynecologic cancer cell panel viability, ATPlite luminescence, 48 h; series mostly up to 57.5 µM; further: nearly all actives have a fitted effect of over 55% in size; further: potency means the concentration at half of the fitted maximal effect
Procedure, shortened: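 48 h compound exposure at 37 C, 5% CO2; five-point qHTS. ATPlite luminescence readout of cell ATP.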

[6] = Primary qHTS for inhibitors of nuclear receptor binding SET domain protein 2 (NSD2) in an isogenic RCH-ACV NSD2 p.E1099K mutant (9B) (AID 1645876); further: nearly all actives have a fitted effect of over 70% in size; further: potency means the concentration at half of the fitted maximal effect
[7] = Primary qHTS for inhibitors of nuclear receptor binding SET domain protein 2 (NSD2) in an RCH-ACV wild type WT cells (2C) (AID 1645877); further: nearly all actives have a fitted effect of over 70% in size; further: potency means the concentration at half of the fitted maximal effect
HACAT [8] = test: qHTS assay to identify novel small-molecules to repurpose for Merkel cell carcinoma treatment (AID 1296009); conditions: MCC and control cell lines, CellTiter-Glo viability, 72 h; at 44.8 µM (top of the series) unless noted; further: nearly all actives have a fitted effect of over 60% in size
Procedure, shortened: (§2)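 qHTS format: cells treated with library compounds in DMSO across 8 (NPC) or 11 (MIPE) concentrations. Readout after 72 hr at 37 degree celsius was CellTiter-Glo luminescence.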

[9] = target: Cytochrome P450 2C9 (Homo sapiens) (UniProt P11712); test: Cytochrome P450 family 2 subfamily C member 9 (CYP2C9) small molecule antagonists: luciferase biochemical (cell-free) qHTS assay (AID 1645842; active means well fitted curve in the direction sought with a large enough effect in the repeat runs; an effect the other way counts as inactive or inconclusive; further: nearly all actives have a fitted effect of over 55% in size; further: potency means the concentration at half of the fitted maximal effect)
Procedure, shortened: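 Luminescence, after 20 min with luciferin detection reagent, reflected CYP2C9 turnover during a 1 h NADPH-driven reaction at 37C. Enzyme-substrate mix contained 0.4% bovine serum albumin and was preincubated with compound 10 min at room temperature.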

CRL-7250 = normal cell line; test: qHTS assay to identify novel small-molecules to repurpose for Merkel cell carcinoma treatment (AID 1296009); conditions: MCC and control cell lines, CellTiter-Glo viability, 72 h; series mostly up to 92 µM; further: nearly all actives have a fitted effect of over 60% in size
Procedure, shortened: as §2

NIH3T3 = test: as above; conditions: MCC and control cell lines, CellTiter-Glo viability, 72 h; at 44.8 µM (top of the series) unless noted
Procedure, shortened: as §2

[10] = P-glycoprotein substrates identified in KB-3-1 adenocarcinoma cell line, qHTS therapeutic library screen (AID 1346986); further: nearly all actives have a fitted effect of over 60% in size
Procedure, shortened: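 Resistance attributable to P-gp was assessed by comparing AC50 in KB-8-5-11 with parental KB-3-1 and by tariquidar reversal. Cells were exposed 72 h and viability read by CellTiter-Glo.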

Chain of Cytochrome P450 2C9 (Homo sapiens) (P11712 whole entry, looked up): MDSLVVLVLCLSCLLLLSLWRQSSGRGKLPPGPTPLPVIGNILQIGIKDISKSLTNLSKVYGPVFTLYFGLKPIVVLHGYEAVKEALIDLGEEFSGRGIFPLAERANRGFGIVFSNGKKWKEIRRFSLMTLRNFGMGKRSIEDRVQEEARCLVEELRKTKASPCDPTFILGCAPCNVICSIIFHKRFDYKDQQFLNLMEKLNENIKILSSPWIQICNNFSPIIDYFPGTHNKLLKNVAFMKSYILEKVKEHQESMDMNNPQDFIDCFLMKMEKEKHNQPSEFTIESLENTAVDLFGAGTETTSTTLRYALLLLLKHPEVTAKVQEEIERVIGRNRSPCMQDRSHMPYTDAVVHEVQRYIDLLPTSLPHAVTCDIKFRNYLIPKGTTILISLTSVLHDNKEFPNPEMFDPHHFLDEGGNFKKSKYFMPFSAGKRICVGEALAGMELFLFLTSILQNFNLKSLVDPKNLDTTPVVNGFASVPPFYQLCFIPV
Chain of Cytochrome P450 2D6 (Homo sapiens) (P10635 whole entry, looked up): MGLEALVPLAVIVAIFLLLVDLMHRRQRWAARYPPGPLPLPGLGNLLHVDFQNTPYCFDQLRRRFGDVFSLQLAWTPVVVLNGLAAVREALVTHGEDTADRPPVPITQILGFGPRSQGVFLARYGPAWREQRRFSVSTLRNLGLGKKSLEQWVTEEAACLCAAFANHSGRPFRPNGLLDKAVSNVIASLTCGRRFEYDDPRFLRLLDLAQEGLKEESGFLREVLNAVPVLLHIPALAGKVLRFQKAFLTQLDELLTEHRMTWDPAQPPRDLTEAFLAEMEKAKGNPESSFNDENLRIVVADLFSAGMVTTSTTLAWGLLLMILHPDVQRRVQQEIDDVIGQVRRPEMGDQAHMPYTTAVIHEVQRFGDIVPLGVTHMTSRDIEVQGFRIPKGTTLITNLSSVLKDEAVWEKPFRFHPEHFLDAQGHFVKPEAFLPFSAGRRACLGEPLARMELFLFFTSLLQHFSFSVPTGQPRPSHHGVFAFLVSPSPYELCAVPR

## C[C@H]1CN(CC[C@H](O)C2CCCCC2)CC[C@@]1(C)c1cccc(O)c1
[1]
  Potency: inactive
[2]
  Potency: 5.35 µM (active)
[3]
  Potency: inactive
[4]
  Potency: inactive
HaCat [5]
  max response: 3.77%
KB-3-1
  max response: -5.46%
SKOV3
  Potency: inactive

## C[C@]12CC[C@@H](O)C[C@@H]1CC[C@@H]1[C@@H]2CC[C@]2(C)C(=O)[C@@H](Br)C[C@@H]12
[1]
  Potency: inactive
[6]
  Potency: 6.49 µM (active)
[7]
  Potency: 10.3 µM (active)
[4]
  Potency: inactive
HaCat [5]
  outcome: inactive
KB-3-1
  max response: 9.47%
HACAT [8]
  outcome: inactive
SKOV3
  Potency: inactive

## CN(Cc1cccc(-c2ccncc2)c1)C(=O)Oc1ccc(-c2ccc(C(N)=O)cc2)cc1
[1]
  Potency: inactive
[9]
  Potency: inactive
[3]
  Potency: inactive
[4]
  Potency: inactive
HaCat [5]
  outcome: inactive
CRL-7250
  Potency: inactive
HACAT [8]
  outcome: inactive
SKOV3
  Potency: inactive

## CCC(C)C1NC(=O)C(C(C)=O)=C1O (stereo unspecified)
[1]
  Potency: inactive
[3]
  Potency: inactive
[4]
  Potency: inactive
HaCat [5]
  outcome: inactive
KB-3-1
  max response: -22.8%
HACAT [8]
  outcome: inactive [at 92 µM]
SKOV3
  Potency: inactive

## C[C@H]1CC[C@@H]2[C@@H](C)[C@H]3[C@H](C[C@H]4[C@@H]5CC=C6CC(O[C@@H]7O[C@H](CO)[C@@H](O)[C@H](O[C@@H]8O[C@H](CO)[C@@H](O)[C@H](O)[C@H]8O)[C@@H]7O[C@@H]7O[C@@H](C)[C@H](O)[C@@H](O)[C@H]7O)CC[C@]6(C)[C@H]5CC[C@]34C)N2C1 (stereo partly specified)
[1]
  Potency: inactive
[3]
  activity change, negative = thiol reactive: 134% [at 11.5 µM]
HaCat [5]
  max response: -13.1%
KB-3-1
  max response: 2.33%
NIH3T3
  outcome: inactive [at 9.27 µM]

## CC(O)(c1ccccc1)C(Cc1ccc(Cl)cc1)n1cncn1 (stereo unspecified)
[1]
  Potency: inactive
[9]
  Potency: 0.952 µM (active)
[3]
  Potency: inactive
[4]
  Potency: inactive
HaCat [5]
  outcome: inactive
KB-3-1
  max response: -4.41%
HACAT [8]
  outcome: inactive
SKOV3
  Potency: inactive

## C=C(C)[C@@]12O[C@@H]1[C@@]1(C)C(=C[C@H]2O)CC[C@@H](O)[C@@H]1C
[10]
  Potency: inactive
[1]
  Potency: inactive
[6]
  Potency: inactive
[7]
  Potency: inactive
[3]
  Potency: inactive
[4]
  Potency: inactive
HaCat [5]
  max response: -1.07%
KB-3-1
  outcome: inactive
SKOV3
  Potency: inactive

## C/C=C1/CN2CC[C@]34C(=Nc5ccccc53)[C@@H]2C[C@@H]1[C@H]4C(=O)OC
[1]
  Potency: inactive
[6]
  Potency: inactive
[7]
  Potency: inactive
HaCat [5]
  max response: -0.364%
KB-3-1
  max response: -1.68%
SKOV3
  Potency: inactive

## COC1(C[S@@](=O)c2ccccc2)CCN(CCc2c[nH]c3ccc(F)cc23)CC1
[1]
  Potency: inactive
[2]
  Potency: 2.39 µM (active)
[9]
  Potency: inactive
[3]
  Potency: inactive
[4]
  Potency: inactive
HaCat [5]
  max response: 3.53%
KB-3-1
  max response: 6.86%
SKOV3
  Potency: inactive

## CCCN(CCC)CCc1ccc(OC)c(OCCc2ccccc2)c1
[10]
  Potency: inactive
[1]
  Potency: inactive
[2]
  Potency: 0.213 µM (active)
HaCat [5]
  max response: -13.9%
KB-3-1
  outcome: inactive
SKOV3
  Potency: inactive

## CCC1CN2CCC3(C(=O)Nc4cccc(O)c43)C2CC1/C(=C/OC)C(=O)OC (stereo unspecified)
[1]
  Potency: inactive
[6]
  Potency: inactive
[7]
  Potency: inactive
[3]
  Potency: inactive
[4]
  Potency: inactive
HaCat [5]
  outcome: inactive
KB-3-1
  max response: -16.6%
HACAT [8]
  outcome: inactive [at 17.4 µM]
SKOV3
  Potency: inactive

## CC[C@@H]1C[C@H]2CC[C@H](O2)[C@H](C)C(=O)O[C@@H](C)C[C@@H]2CC[C@@H](O2)[C@@H](C)C(=O)O[C@H](C)C[C@H]2CC[C@H](O2)[C@H](C)C(=O)O[C@@H](C)C[C@@H]2CC[C@@H](O2)[C@@H](C)C(=O)O1
[6]
  Potency: 0.0216 µM (active)
[7]
  Potency: 0.0242 µM (active)
[4]
  Potency: inactive
HaCat [5]
  Potency: 0.485 µM (active)
KB-3-1
  Potency: 0.0968 µM (active)
SKOV3
  Potency: 0.562 µM (active)

## CC1(C)C(=O)N(c2ccc(C#N)c(C(F)(F)F)c2)C(=S)N1c1ccc(C(N)=O)c(F)c1
[1]
  Potency: inactive
[2]
  Potency: inactive
[9]
  Potency: 19 µM (active)
[6]
  Potency: inactive
[7]
  Potency: inactive
[3]
  Potency: inactive
[4]
  Potency: inactive
HaCat [5]
  outcome: inactive
KB-3-1
  max response: -16.1%
HACAT [8]
  outcome: inactive
SKOV3
  Potency: inactive

## CC1CCCC(O)CCC/C=C/c2cc(O)cc(O)c2C(=O)O1 (stereo unspecified)
[10]
  Potency: inactive
[7]
  Potency: 11.3 µM (active)
[4]
  Potency: inactive
HaCat [5]
  max response: 0.224%
KB-3-1
  outcome: inactive
SKOV3
  Potency: inactive

## CC1=CC2/C=C(\C)CCC(O)C(O)/C=C/C(=O)OC23C(=O)NC(CC(C)C)C3C1C (stereo unspecified)
[1]
  Potency: inactive
[6]
  Potency: 8.93 µM (active)
[3]
  Potency: inactive
[4]
  Potency: inactive
HaCat [5]
  outcome: inactive
KB-3-1
  max response: 9.99%
HACAT [8]
  outcome: inactive [at 17.4 µM]

## CCOP(=O)(OCC)Oc1ccc2c(C)cc(=O)oc2c1
[7]
  Potency: inactive
[3]
  Potency: inactive
[4]
  Potency: inactive
HaCat [5]
  max response: -15.5%
KB-3-1
  max response: -1.13%
SKOV3
  Potency: inactive

## CO[C@H]1C[C@H](O[C@H]2CC[C@]3(C=O)[C@H]4CC[C@]5(C)[C@@H](C6=CC(=O)OC6)CC[C@]5(O)[C@@H]4CC[C@]3(O)C2)O[C@H](C)[C@H]1O
[6]
  Potency: 0.0399 µM (active)
[7]
  Potency: 0.0893 µM (active)
[3]
  Potency: inactive
[4]
  Potency: inactive
HaCat [5]
  Potency: 0.356 µM (active)
KB-3-1
  Potency: 0.126 µM (active)
NIH3T3
  outcome: inactive [at 17.4 µM]
SKOV3
  Potency: 0.141 µM (active)

## Cc1cccc(NC(=O)NC2N=C(c3ccccc3)c3ccccc3N(CC(=O)c3ccccc3C)C2=O)c1 (stereo unspecified)
[2]
  Potency: inactive
[3]
  Potency: inactive
[4]
  Potency: inactive
HaCat [5]
  outcome: inactive
KB-3-1
  max response: 7.53%
HACAT [8]
  outcome: inactive
NIH3T3
  outcome: inactive
SKOV3
  Potency: inactive

## NCCCCCNC1(c2ccccc2)CCCCC1
[1]
  Potency: inactive
[2]
  Potency: 2.13 µM (active)
[9]
  Potency: inactive
[4]
  Potency: inactive
HaCat [5]
  outcome: inactive
KB-3-1
  max response: -2.11%
HACAT [8]
  outcome: inactive
SKOV3
  Potency: inactive
